The panel holds about 83,000 compounds, 20% with a hit somewhere; the sample as a whole holds those more often.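 Single-concentration screen, 48 h exposure, 96-well plates. Endpoint: percent growth. Below 10 = active.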 Calls of active or inactive are those of the source.
Columns and labels:
Assay in all cases: NCI-60 one-dose screen, 48 h (100 = growth as untreated, 0 = no growth, -100 = all killed)
Details in all cases: 10 µM unless noted
NCI-H23 lung = system: NCI-H23 lung
NCI-H226 lung = system: NCI-H226 lung
NCI-H322M lung = system: NCI-H322M lung
HOP-62 NSCLC = system: HOP-62 NSCLC
NCI-H460 lung = system: NCI-H460 lung
HOP-92 NSCLC = system: HOP-92 NSCLC
NCI-H522 lung = system: NCI-H522 lung
A549/ATCC NSCLC = system: A549/ATCC NSCLC
786-0 renal = system: 786-0 renal
COLO 205 colon = system: COLO 205 colon

Measured: growth

Brc1ccc(-c2cc(-c3ccc4c(c3)OC=CO4)n[nH]2)s1
inactive: NCI-H23 lung 87.4% | NCI-H226 lung 95.1% | NCI-H322M lung 96.2% | HOP-62 NSCLC 82% | NCI-H460 lung 96.4% | HOP-92 NSCLC 99.7% | NCI-H522 lung 73.8% | A549/ATCC NSCLC 89.9% | 786-0 renal 104% | COLO 205 colon 97.1%

CCOC(=O)c1c(NC(=O)c2ccc(C(F)(F)F)cc2)sc2c3c(ccc12)OCN(C)C3
active: HOP-62 NSCLC -53.2% | NCI-H460 lung -17.8% | A549/ATCC NSCLC -37.9% | COLO 205 colon -22%
inactive: NCI-H23 lung 85.6% | NCI-H226 lung 97% | NCI-H322M lung 73.4% | HOP-92 NSCLC 14.5% | 786-0 renal 30.8%

COc1ccc2[nH]cc(/C=N/Nc3ccnc4cc(Cl)ccc34)c2c1
active: NCI-H23 lung -91.8% | NCI-H226 lung -78.7% | NCI-H322M lung -100% | HOP-62 NSCLC -56.7% | NCI-H460 lung -78.1% | HOP-92 NSCLC -91.6% | A549/ATCC NSCLC -49.2% | 786-0 renal -92.3% | COLO 205 colon -56.7%

O=C(/C=C/Nc1ccc(S(=O)(=O)Nc2ncccn2)cc1)c1ccc(N=Cc2c(O)[nH]c3ccccc23)cc1
inactive: NCI-H23 lung 96.5% | NCI-H226 lung 107% | NCI-H322M lung 114% | HOP-62 NSCLC 108% | NCI-H460 lung 105% | HOP-92 NSCLC 93.6% | A549/ATCC NSCLC 102% | 786-0 renal 96.2% | COLO 205 colon 117%

CC(=O)c1c([Si](C)(C)C)c2cc(C#N)ccn2c1C(=O)c1ccc(Br)cc1
inactive: NCI-H23 lung 84.1% | NCI-H226 lung 76.9% | NCI-H322M lung 85.3% | HOP-62 NSCLC 88.3% | NCI-H460 lung 95.5% | HOP-92 NSCLC 81.9% | A549/ATCC NSCLC 90.3% | 786-0 renal 76.5% | COLO 205 colon 104%

Cc1ccc(Nc2nc(SC(C)C)nc(-c3ccccc3)c2C#N)cc1
inactive: NCI-H23 lung 86.1% | NCI-H226 lung 76.1% | NCI-H322M lung 70.7% | HOP-62 NSCLC 72.2% | NCI-H460 lung 95.2% | HOP-92 NSCLC 80.7% | NCI-H522 lung 83.7% | A549/ATCC NSCLC 96.2% | 786-0 renal 92.2% | COLO 205 colon 112%

N#Cc1c(-c2ccc(Br)cc2)cc(-c2c[nH]c3ccccc23)nc1N
inactive: NCI-H23 lung 51.3% | NCI-H226 lung 60% | NCI-H322M lung 67.6% | HOP-62 NSCLC 42.5% | NCI-H460 lung 16.7% | HOP-92 NSCLC 43.6% | A549/ATCC NSCLC 42.1% | 786-0 renal 79.7% | COLO 205 colon 51.5%

CCc1cc(O)ccc1Nc1cc(-c2ccc(-n3cccn3)cc2)[nH]n1
inactive: NCI-H23 lung 74.7% | NCI-H226 lung 87.3% | NCI-H322M lung 64% | HOP-62 NSCLC 37% | NCI-H460 lung 45% | HOP-92 NSCLC 139% | NCI-H522 lung 38% | A549/ATCC NSCLC 56.2% | 786-0 renal 84.9% | COLO 205 colon 49.8%

CC[C@H](CC[C@@H](C)[C@H]1CC[C@H]2[C@@H]3CC(=O)C4=CC(=O)/C(=C/c5ccc([N+](=O)[O-])cc5)C[C@]4(C)[C@H]3CC[C@]12C)C(C)C
inactive: NCI-H23 lung 103% | NCI-H226 lung 103% | NCI-H322M lung 103% | HOP-62 NSCLC 104% | NCI-H460 lung 106% | HOP-92 NSCLC 114% | A549/ATCC NSCLC 99% | 786-0 renal 99% | COLO 205 colon 118%

COc1ccccc1/C=C1\Oc2ccc(O)c(O)c2C1=O
inactive: NCI-H23 lung 93.2% | NCI-H226 lung 110% | NCI-H322M lung 102% | HOP-62 NSCLC 99.9% | NCI-H460 lung 101% | HOP-92 NSCLC 103% | A549/ATCC NSCLC 101% | 786-0 renal 94.1% | COLO 205 colon 116%

O=C1[C@@H]2Cc3c([nH]c4ccccc34)[C@H](c3ccc(Br)cc3)N2C(=O)CN1C1CCN(Cc2c(Cl)cccc2Cl)CC1
inactive: NCI-H23 lung 91.7% | NCI-H226 lung 85.8% | NCI-H322M lung 95.1% | HOP-62 NSCLC 91.9% | NCI-H460 lung 97.5% | HOP-92 NSCLC 94.1% | A549/ATCC NSCLC 93% | 786-0 renal 99.8% | COLO 205 colon 105%

Brc1cc(-c2cc(-c3ccc4c(c3)OC=CO4)[nH]n2)cs1
inactive: NCI-H23 lung 79.3% | NCI-H226 lung 92% | NCI-H322M lung 91.4% | HOP-62 NSCLC 84.7% | NCI-H460 lung 97.8% | HOP-92 NSCLC 101% | A549/ATCC NSCLC 93.9% | 786-0 renal 106% | COLO 205 colon 98.5%

O=C(Nc1ccc(Cl)c(C(F)(F)F)c1)Nc1ccc2oc(=O)ccc2c1
active: NCI-H23 lung 4.85% | HOP-92 NSCLC -1.84%
inactive: NCI-H226 lung 26.6% | NCI-H322M lung 60.5% | HOP-62 NSCLC 73.4% | NCI-H460 lung 18.1% | A549/ATCC NSCLC 39.8% | 786-0 renal 70.3% | COLO 205 colon 58%

O=C(CCCCCCNC(=O)C(O)(O)C(F)(F)F)Nc1ncc(-c2ccc(Br)cc2)s1
inactive: NCI-H322M lung 12.2% | 786-0 renal 14.9%
active: NCI-H23 lung -16% | NCI-H226 lung 4.5% | HOP-62 NSCLC -6.49% | NCI-H460 lung 0.631% | HOP-92 NSCLC -23.3% | A549/ATCC NSCLC -15.2% | COLO 205 colon -55.9%

COCCOc1ccc2ncc(C#Cc3cncc(C(=O)Nc4ccc(CN5CCN(C)CC5)c(C(F)(F)F)c4)c3)n2n1
active: NCI-H23 lung -48.7% | NCI-H226 lung -12.7% | NCI-H460 lung 0.556% | HOP-92 NSCLC -44.1% | 786-0 renal -15.3% | COLO 205 colon -32.7%
inactive: NCI-H322M lung 18.7% | HOP-62 NSCLC 18.4% | A549/ATCC NSCLC 10.3%

CCN(CC)c1ccc(/C=N/NC(=O)c2ccc(NS(C)(=O)=O)cc2)cc1
active: NCI-H460 lung 8.88%
inactive: NCI-H23 lung 36.5% | NCI-H226 lung 51.8% | NCI-H322M lung 27.3% | HOP-62 NSCLC 17.4% | HOP-92 NSCLC 80% | A549/ATCC NSCLC 29.9% | 786-0 renal 13.5% | COLO 205 colon 13.9%

CN1CCN(c2ccc(Nc3nc(NCCNC(=O)c4ccc(F)cc4)c4sccc4n3)cc2)CC1
inactive: NCI-H23 lung 74.2% | NCI-H226 lung 91.1% | NCI-H322M lung 81.7% | HOP-62 NSCLC 99.4% | NCI-H460 lung 84.5% | HOP-92 NSCLC 50.1% | A549/ATCC NSCLC 77.9% | 786-0 renal 52.3% | COLO 205 colon 44.3%

NC(=O)n1c(=O)n(-c2cccc(C(F)(F)F)c2)c(=O)c2cc(-c3ccc(F)cc3F)ccc21
inactive: NCI-H226 lung 13.2% | 786-0 renal 45% | COLO 205 colon 87.5%
active: NCI-H23 lung -6% | NCI-H322M lung 0.936% | HOP-62 NSCLC -9.38% | NCI-H460 lung 4.55% | HOP-92 NSCLC -36.3% | A549/ATCC NSCLC 4.69%

CCNC(=O)Oc1ccc(/C(=C(/C)c2ccc(OC)cc2)c2ccc(OCCN3CCCCCC3)cc2)cc1
active: COLO 205 colon -41.1%
inactive: NCI-H23 lung 52.8% | NCI-H226 lung 87.4% | NCI-H322M lung 80.9% | HOP-62 NSCLC 31.9% | NCI-H460 lung 16.7% | HOP-92 NSCLC 49.5% | A549/ATCC NSCLC 54.4% | 786-0 renal 35.5%

Cc1ccc2c(n1)C(=O)C(Cl)=C(Nc1ccccc1C(=O)OC(C)(C)C)C2=O
inactive: NCI-H23 lung 10.6% | NCI-H226 lung 74.9% | NCI-H322M lung 98.7% | HOP-62 NSCLC 95.3% | NCI-H460 lung 86.2% | A549/ATCC NSCLC 102%
active: HOP-92 NSCLC -72% | 786-0 renal -79.2% | COLO 205 colon -66.1%

CCCCSC1=C(Cl)CN(c2ccc(Cl)cc2)C1=O
inactive: NCI-H23 lung 102% | NCI-H226 lung 96.1% | NCI-H322M lung 107% | HOP-62 NSCLC 106% | NCI-H460 lung 93.4% | HOP-92 NSCLC 96.6% | A549/ATCC NSCLC 102% | 786-0 renal 99.2% | COLO 205 colon 125%

O=C(N/N=C\c1ccc([N+](=O)[O-])cc1)c1ccc2nc(-c3ccc(Br)cc3)[nH]c2c1
inactive: NCI-H226 lung 62.4% | NCI-H322M lung 68.2% | HOP-62 NSCLC 29.7% | HOP-92 NSCLC 55% | A549/ATCC NSCLC 27.2% | 786-0 renal 36.8%
active: NCI-H23 lung 8.79% | NCI-H460 lung -43.8% | COLO 205 colon -50.6%

CCCCCc1ccc(S(=O)(=O)Nc2cc(-c3csc(N)n3)ccc2OC)cc1
inactive: NCI-H23 lung 88.7% | NCI-H226 lung 80% | NCI-H322M lung 103% | HOP-62 NSCLC 108% | NCI-H460 lung 99.5% | HOP-92 NSCLC 97.3% | A549/ATCC NSCLC 88% | 786-0 renal 99.1% | COLO 205 colon 117%

O=C(COc1ccc(/C=C2\C(=O)Nc3ccc(F)cc32)cc1)Nc1ccccc1
inactive: NCI-H23 lung 95% | NCI-H226 lung 96.6% | NCI-H322M lung 99.3% | HOP-62 NSCLC 99.5% | NCI-H460 lung 96.1% | HOP-92 NSCLC 116% | A549/ATCC NSCLC 96.7% | 786-0 renal 105% | COLO 205 colon 113%

O=c1[nH][nH]c(-c2ccc(F)cc2)c1-c1nc2ccccc2s1
inactive: NCI-H23 lung 89.9% | NCI-H226 lung 82.3% | NCI-H322M lung 88.7% | HOP-62 NSCLC 89.4% | NCI-H460 lung 92.2% | HOP-92 NSCLC 77.1% | A549/ATCC NSCLC 111% | 786-0 renal 107% | COLO 205 colon 113%

CC(C)(C)OC(=O)NCc1ccc(CNc2c([N+](=O)[O-])cnc3ccccc23)cc1
inactive: NCI-H23 lung 46.2% | NCI-H226 lung 55.2% | NCI-H322M lung 91.6% | HOP-62 NSCLC 58.5% | NCI-H460 lung 70.1% | HOP-92 NSCLC 32.1% | A549/ATCC NSCLC 72.2% | 786-0 renal 73.8% | COLO 205 colon 80.1%

COc1ccc2c(c1)c(/C=N/Nc1ccnc3cc(Cl)ccc13)cn2C
active: NCI-H23 lung -80.5% | NCI-H226 lung -52.3% | NCI-H322M lung -95.1% | HOP-62 NSCLC -81.1% | NCI-H460 lung -79.1% | HOP-92 NSCLC -81.7% | A549/ATCC NSCLC -69.7% | 786-0 renal -81.3% | COLO 205 colon -86.6%

Clc1cccc(/C=N/Nc2nc(N/N=C/c3cccc(Cl)c3)nc(N3CCOCC3)n2)c1
inactive: NCI-H23 lung 70.6% | NCI-H226 lung 60.4% | NCI-H322M lung 53.8% | HOP-62 NSCLC 110% | HOP-92 NSCLC 65.4% | A549/ATCC NSCLC 46.6% | 786-0 renal 30.6% | COLO 205 colon 36.9%

From PubChem BioAssay (NCI)
